Data: PubChem BioAssay (NCATS)
Inconclusive results are not listed. Where a call stands in place of a potency, no number is given. Active and inactive are the calls of the source. Calls come from the whole dose curve; as a rule, active = well fitted cell-killing curve with a large enough effect; inconclusive = small, poorly fitted or top-dose-only effect, or effect the other way; inactive = no such curve, though single readings can be large or run the other way.

Tests used:
[1] = Viability qHTS for spleen associated tyrosine kinase inhibitor (SYKi) naive MV4-11 cells (AID 1963823); note: nearly all actives have a fitted effect of over 40% in size
Method in brief: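 CellTiter-Glo luminescence, 10 min room-temperature incubation, gave viability. Cells: naive MV4-11 (500/well), treated 72 hr at 37 C, 5% CO2.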

[2] = Viability qHTS for spleen associated tyrosine kinase inhibitor (SYKi) drug resistant MV4-11 cells (AID 1963824); note: nearly all actives have a fitted effect of over 35% in size
Method in brief: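 SYK inhibitor-resistant MV4-11 AML cells, 500 per well, added to predispensed compounds and incubated 72 hr at 37 C, 5% CO2. Viability measured by CellTiter-Glo luminescence after 10 min at room temperature.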
Potency is the fitted concentration of half-maximal effect.

Compound: C=C1CCC2(C(=O)OC3OC(CO)C(O)C(O)C3O)CCC3(C)C(=CCC4C5(C)CCC(OC6OC(CO)C(OC7OC(C)C(O)C(O)C7O)C(OC7OCC(O)C(O)C7O)C6O)C(C)(C)C5CCC43C)C2C1 (centres undefined)
- viability (% of control) [1]: 89.9% [at 9.25 µM] (inactive)
- viability, % of control [2]: 105% [at 9.25 µM] (inactive)

Compound: Nc1ncnc2c1ncn2[C@H]1CCCO1
- Potency [1]: inactive
- Potency [2]: inactive

Compound: C[C@@H]1CC[C@]2(C(=O)O[C@@H]3O[C@H](CO)[C@@H](O)[C@H](O)[C@H]3O)CC[C@]3(C)C(=CCC4[C@@]5(C)C[C@@H](O)[C@H](O)C(C)(C)C5CC[C@]43C)C2[C@]1(C)O (some centres undefined)
- Potency [1]: inactive
- Potency [2]: inactive

Compound: C=C1CCC[C@]2(C)CC[C@@H](C(=C)C(=O)O)[C@H](O)[C@@H]12
- Potency [1]: inactive
- Potency [2]: inactive

Compound: Cc1cnc(NC(=O)Nc2cc(Br)c(C)cc2OCC2CNCCO2)cn1 (centres undefined)
- Potency [1]: 731 nM (active)
- Potency [2]: 820 nM (active)

Compound: COc1ccc2cc(-c3cc(-c4cc(Cl)cc(Cl)c4)nn3C(C)c3ccc(C(=O)NCCC(=O)O)cc3)ccc2c1 (centres undefined)
- Potency [1]: 23100 nM (active)
- Potency [2]: 25900 nM (active)

Compound: CC(=O)/C=C/[C@H]1[C@](C)(O)[C@@H](O)[C@H](OC(C)=O)C2C(C)(C)CCC[C@@]21C (some centres undefined)
- Potency [1]: inactive
- Potency [2]: inactive

Compound: c1ccc(-c2cnn3cc(-c4ccc(OCCN5CCOCC5)cc4)cnc23)cc1
- Potency [1]: 18.4 nM (active)
- Potency [2]: 58 nM (active)

Compound: Cn1c(=O)cc(N2CCCC(N)C2)n(Cc2ccccc2C#N)c1=O (centres undefined)
- Potency [1]: inactive
- Potency [2]: inactive

Compound: CC[C@@H](Nc1c(Nc2cccc(C(=O)N(C)C)c2O)c(=O)c1=O)c1ccc(C)o1
- Potency [1]: inactive
- Potency [2]: inactive

Compound: CCC(C)C(=O)Oc1cc(C)ccc1C1(COC(=O)C(C)C)CO1 (centres undefined)
- Potency [1]: 2860 nM (active)
- Potency [2]: 2020 nM (active)

Compound: CC(O)CCC1C(CO[C@@H]2O[C@H](CO)[C@@H](O)[C@H](O)[C@H]2O)CC(O)CC1(C)C (some centres undefined)
- Potency [1]: inactive
- Potency [2]: inactive
